An excerpt weighted towards active compounds, which were near 3.8% of everything screened.
Jurkat NFkB inh: inhibitors of induced NF-kB luciferase reporter, primary screen, TCR NF-kB activation inhibitor project, cell-based, luminescence, uHTS; Jurkat, PMA/ionomycin-induced NF-kB luciferase reporter; inhibition, % at 4 µM; actives 0.53% (n = 330,000); in the data active means inhibition above about 50%
A1 inh: caspase 3/7 activation in MEF A1-2A-BIM cells, primary screen, A1 inhibitor project, cell-based, luminescence, HTS. AID 2462, 2010. Caspase-Glo 3/7 luminescence, 3 h; percent of clofoctol response, vehicle zero. caspase activation, % (concentration not given with the values). actives 0.066% (n = 330,000);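 active means over half of replicate activation scores above 10%, or exactly half above 10 with the replicate mean above 10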
Mdm2 MdmX PPI: inhibitors of human Mdm2-MdmX association, primary screen, cell-based, luminescence, split luciferase, SaOS-2, uHTS; Protein Mdm4 (Homo sapiens) + E3 ubiquitin-protein ligase Mdm2 (Homo sapiens), …; SaOS-2 split-luciferase Mdm2/MdmX complementation; inhibition, % at 8 µM; actives 3% (n = 330,000); AID 485346, 2010;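 active means inhibition of at least 50% at 8 µM in the primary screen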
NTR1 ag: agonists of human NTR1, primary screen, imaging, U2OS cells, beta-arrestin-GFP, high content | Neurotensin receptor type 1 (Homo sapiens), P30989 | NTR1-U2OS beta-arrestin-GFP spot imaging, agonist mode | activation, % at 20 µM | actives 0.17% (n = 330,000) | AID 493036, 2011;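 active means activation at or above 40% of the spot to cytoplasm intensity ratio, with at least 20 cells analyzed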;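 further: 0% = DMSO without peptide and 100% = 100 nM NTR1 peptide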
Target sequence (P30989 whole entry, looked up): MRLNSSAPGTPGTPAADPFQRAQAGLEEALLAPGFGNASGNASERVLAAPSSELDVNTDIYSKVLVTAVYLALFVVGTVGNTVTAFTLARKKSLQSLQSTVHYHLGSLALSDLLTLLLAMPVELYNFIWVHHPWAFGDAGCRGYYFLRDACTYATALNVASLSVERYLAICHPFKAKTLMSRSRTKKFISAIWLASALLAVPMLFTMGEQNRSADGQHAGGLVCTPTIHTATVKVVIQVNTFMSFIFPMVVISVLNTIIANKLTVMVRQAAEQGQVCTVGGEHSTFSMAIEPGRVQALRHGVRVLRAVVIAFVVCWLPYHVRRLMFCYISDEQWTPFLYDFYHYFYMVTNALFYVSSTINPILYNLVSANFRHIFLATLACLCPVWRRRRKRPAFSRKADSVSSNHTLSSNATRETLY
697 NFkB inh: inhibitors of PMA/ionomycin-induced NF-kB reporter, 697 cells, primary screen, B-cell NF-kB inhibitor project, cell-based, luminescence, uHTS | inhibition, % at 4 µM | AID 435022, 2010 | 697 B-cell NF-kB luciferase reporter, 16 h | actives 0.33% (n = 330,000); in the data active means inhibition above about 35%
Beta apoptosis: inhibitors of cytokine-induced beta cell apoptosis, primary screen, luminescence. INS-1E cytokine-induced death, ATP luminescence, 48 h; percent of positive-control rescue, neutral wells zero. protection from apoptosis, % (concentration not given with the values). actives 0.8% (n = 300,000). AID 435005, 2010;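 active means Every replicate reaches about 75%, or at least half do and their mean reaches it too, limit read from the data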;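 further: 0% = cytokine-treated negative control wells and 100% = positive control rescue; higher means more ATP so stronger rescue from cytokine killing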
Mdm2 MdmX conf: Mdm2-MdmX complex disruptors, retested hits, confirmation, luminescence, single concentration. shares compounds with Mdm2 MdmX PPI. Mdm2-MdmX binding, luminescent assay. inhibition, % at 8 µM. actives 55% (n = 10,000); in the data active means inhibition above about 40%
FLuc counter: full-length luciferase signal inhibition, confirmation, counter-screen for Mdm2/MdmX interaction inhibitor project, cell-based, single concentration, SaOS-2; shares compounds with Mdm2 MdmX PPI; AID 504607, 2011; inhibition, % at 8 µM; SaOS-2 full-length luciferase counterscreen, luminescence; actives 77% (n = 6,200);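 active means mean inhibition at 8 µM reaching about 37%, which flags the compound as non-specific, limit read from the data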;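 further: p53-null SaOS-2 cells with luciferase driven by a doxycycline-inducible promoter; compound on cells about two nights before reading with doxycycline added after day one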
Numbers without * were called inactive; nt = not tested or not shown.

SMILES	Jurkat NFkB inh	A1 inh	Mdm2 MdmX PPI	NTR1 ag	697 NFkB inh	Beta apoptosis	Mdm2 MdmX conf	FLuc counter
c1ccc(COCCC2CO2)cc1 (centres undefined)	-1.3	-0.1	-16.3	-0.3	-22.0	nt	nt	nt
COc1cc(OC)cc(-c2c(-c3cccs3)c3cc(-c4ccc(N(C)C)nc4)ccc3n2C)c1	-30.7	-0.1	20.1	3.0	-14.2	9.1	nt	nt
CCOc1ccc(N(CC(=O)NC2CCCCC2)C(=O)CCCC(=O)Nc2ccccn2)cc1	15.3	0.7	-5.4	0.0	4.9	3.5	nt	nt
CC(=O)NC(c1ccc(Cl)cc1Cl)c1ccc2cccnc2c1O (centres undefined)	46.4	0.2	68.0*	2.2	-22.8	-6.1	86.7*	53.5*
COc1cccc(NC(=O)c2ccc3c(c2)N(CC(=O)N2CCOCC2)C(=O)C(C)(C)O3)c1	1.5	0.3	-5.0	-0.4	-10.9	2.9	nt	nt
Cc1ccc(C)c(OCc2ccc(C(=O)Nc3ccc([N+](=O)[O-])cn3)o2)c1	42.9	-0.2	35.6	-0.3	0.7	0.0	nt	nt
O=C(CCCN1C(=O)/C(=C/c2cccs2)SC1=S)Nc1cccc(O)c1	15.7	0.4	88.7*	4.7	9.3	-2.7	79.7*	73.0*
CC[C@@H]1CC=C[C@H]2[C@H]1C(=O)N(Cc1ccccc1)[C@H]2c1ccoc1	16.5	0.3	69.0*	19.5	-144.4	5.9	9.4	nt
COc1cc(OC)cc(C(=O)Nc2ccc3c(c2)CCCN3C(=O)c2cccs2)c1	-19.1	0.5	77.7*	2.6	-227.9	12.4	60.0*	86.1*
CC(C)C[C@H](NC(=O)c1[nH]cnc1C(=O)N[C@H](C)c1ccccc1)C(=O)OC(C)(C)C	27.5	-0.1	46.6	25.7	7.9	27.3	nt	nt
COc1ccccc1NS(=O)(=O)c1cccc(NC(=O)c2cncc(Br)c2)c1	-10.3	-0.6	46.4	11.4	-35.1	-0.3	nt	nt
Cc1cc(C(=O)CCl)c(C)n1-c1c(C)n(C)n(-c2ccccc2)c1=O	10.6	0.4	51.3*	0.8	15.6	-24.1	35.3	nt
Cc1cccc(C)c1NC(=O)CSc1nnc([C@@H]2CCCN2C(=O)OC(C)(C)C)o1	7.9	0.4	5.7	-0.8	22.3	nt	nt	nt
Cc1c(C(=O)N2CCC(C)CC2)oc2ccc3c(c12)C(O)CC1(CCCCC1)O3 (centres undefined)	10.5	-0.6	75.6*	2.7	-113.1	3.6	23.4	nt
CC(Sc1nnc(Nc2ccccc2)s1)C(=O)Nc1nc(-c2ccccc2)cs1 (centres undefined)	-37.0	-0.5	65.5*	7.4	-21.6	0.7	71.5*	101.1*
CCOc1ccccc1NC(=O)NNC(=O)CCc1ccc(OC)cc1	-7.0	-0.1	-15.6	-0.6	0.4	-1.7	nt	nt
Cn1c(=O)cc(SCC(=O)NCc2ccc(F)cc2)c2ccccc21	24.5	0.1	33.5	0.7	-4.0	-3.9	nt	nt
Cc1ccc2sc(NC(=O)CSc3nc(C)cc(C)c3C#N)nc2c1	-127.7	0.4	-57.9	0.1	-67.2	5.4	nt	nt
CC(OC(=O)/C=C/c1ccc2ccccc2n1)C(=O)NCc1ccccc1 (centres undefined)	-5.6	-0.1	54.1*	0.3	9.8	-7.3	29.6	nt
CC(Sc1nnc(NCc2ccccc2)s1)C(=O)Nc1ccc2c(c1)C(=O)c1ccccc1C2=O (centres undefined)	-15.1	-0.2	23.5	5.9	-85.8	8.3	nt	nt
CCOC(=O)COc1cc(=O)n(CC)c2ccccc12	-0.1	-2.1	18.3	1.5	25.7	-4.5	nt	nt
Cc1cc(NC(=O)C(C)SCC(=O)N(Cc2ccccc2)c2ccccc2)no1 (centres undefined)	7.9	0.7	66.9*	0.7	-13.3	0.7	45.2*	109.7*
COc1cc(/C=N/N=C(N)N)ccc1OCc1ccccc1Cl	40.9	-0.1	100.0*	11.9	-32.3	20.4	39.0	73.8*
O=C1CC(=O)Nc2cc(S(=O)(=O)N3CCOc4ccccc43)ccc2N1	5.8	nt	20.7	0.3	-6.8	2.1	nt	nt
COc1ccc(C(=O)Cn2c(NCCCO)nc3ccccc32)cc1OC	0.7	0.5	13.4	-0.4	-1.4	3.1	nt	nt
SMILES	Jurkat NFkB inh	A1 inh	Mdm2 MdmX PPI	NTR1 ag	697 NFkB inh	Beta apoptosis	Mdm2 MdmX conf	FLuc counter
Fc1ccc(/C=C2\CCCC3=C2Nc2ncnn2C3c2ccc(F)cc2)cc1 (centres undefined)	41.0	2.1	98.6*	46.4*	-25.4	2.8	47.4*	1.0
Cc1ccc(N=Cc2c(O)n(-c3ccc4c(c3)OCO4)c(=O)c3ccccc23)cc1	5.5	-0.2	69.2*	2.8	10.7	58.6	42.4*	36.3*
C[C@@H]1CN([C@@H](C)CO)C(=O)Cc2cc(NC(=O)Nc3ccc(C(F)(F)F)cc3)ccc2O[C@@H]1CN(C)S(=O)(=O)c1ccc(Cl)cc1	-4.2	0.7	94.0*	12.2	19.3	35.1	52.8*	37.6*
Clc1ccc2c(c1)C(N1CCNCC1)Cc1ccccc1S2 (centres undefined)	4.8	0.2	100.8*	11.6	-19.8	27.0	100.1*	39.2*
CCCN(CCC)c1nc2ccccc2n2c(C)nnc12	-12.6	-0.3	9.1	8.9	-7.9	-1.2	nt	nt
COc1c(Br)cc([N+](=O)[O-])c(OC)c1C(=O)NC(=O)Nc1cc(Cl)cc(Cl)c1	30.2	0.5	85.2*	12.6	-39.5	nt	78.8*	85.4*
CCCNC(=O)Cn1nc(C)n2c(cc3cc(F)ccc32)c1=O	-37.5	0.4	-26.4	0.2	-10.2	3.7	nt	nt
O=C(Nc1ccc([N+](=O)[O-])cc1)C(Cc1ccccc1)N1C(=O)c2cccc3cccc(c23)C1=O (centres undefined)	-13.6	5.5*	62.9*	1.6	8.5	nt	35.0	nt
COc1ccccc1-c1nnc(Sc2nc([N+](=O)[O-])nn2C)o1	37.6	-0.2	77.6*	3.3	16.2	-60.8	99.0*	49.9*
COc1ccc(Nc2nc(-c3ccccc3F)nc3ccccc23)cc1OC	-21.0	-0.3	54.8*	12.5	12.0	14.8	33.5	nt
CCN1C(=NCCCCO)N[C@@H](c2cccc(C(F)(F)F)c2)C(C(=O)OC)=C1C	-2.4	0.9	16.0	0.5	-13.4	-8.6	nt	nt
Cc1cc(C)n(-c2nc(SCCN(C)C)c3c4c(sc3n2)CCCC4)n1	3.2	-0.6	92.2*	33.0	-34.4	30.5	60.3*	71.9*
CCOc1ccc(C(=O)n2cc(C(=O)OC)c3ccccc32)cc1	8.6	1.5	1.6	2.5	1.8	nt	nt	nt
O=c1[nH]c(C2CCN(S(=O)(=O)c3ccccc3C(F)(F)F)CC2)nc2c1nnn2Cc1cccc(F)c1	-0.5	0.3	41.0	7.1	-27.7	nt	nt	nt

Bioassay records from PubChem.
